Screens (PubChem BioAssay)
Nrf2 inh: Nrf2 qHTS screen for inhibitors. Potency, µM (top dose mostly 46 µM), actives largely listed as inhibitors. AID 504444, 2011. A549 ARE-Fluc reporter, luciferase luminescence, 18-24 h. hit rate 2.1% among 360,000; also: nearly all actives have a fitted effect of over 60% in size
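A549 ARE_Fluc cells, 5000/well, 5% FBS OPTI-MEM; compounds in dose-response, 18-24 h at 37 °C/5% CO2; CellTiter-Fluor viability read (Ex 405/Em 525), then BugLite luciferase luminescence = Nrf2 activity.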
HepG2 viability: qHTS for Inhibitors of TGF-b: Cytotox Counterscreen; hit rate 0.76% among 410,000; HepG2 CAGA-GFP viability, ATP luminescence, 18 h; Potency, µM (titrated, usually from 46.1 µM), most hits filed as cytotoxic
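HepG2 CAGA-GFP cells (1000/well, DMEM with 1% FBS) received compound, then TGF-beta at 500 pg/mL final, and were incubated 18 hours at 37 degrees C. Viability was read by CellTiter-Glo luminescence. Media-only wells were set as complete cell-killing and DMSO as no toxicity.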
Nrf2 activator: qHTS of Nrf2 Activators; AREc32 ARE-luciferase reporter (MCF7-derived line), luminescence, 24 h; Potency, µM (titrated, usually from 46.1 µM), most hits filed as activators; hit rate 0.31% among 410,000; AID 624171, 2012; also: nearly all actives have a fitted effect of over 65% in size
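Reporter line AREc32 (ARE-Fluc), seeded overnight in OPTI-MEM with 5% FBS; compound pin-transferred, 24 hr at 37 deg C, 5% CO2; luminescent read-out.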
A549 tox: Nrf2 qHTS screen for inhibitors: counterscreen for cytotoxicity; hit rate 0.16% among 390,000; Potency, µM (highest dose often 46 µM), hits mostly inhibitors; AID 504648, 2011; A549 ARE-Fluc cells, CellTiter-Fluor viability, 18-24 h
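A549 ARE-Fluc cells in 5% FBS OPTI-MEM, 5000 cells/well, rested 2 h then exposed to compounds in concentration-response for 18-24 h at 37 °C. Viability by CellTiter-Fluor fluorescence (Ex 405/Em 525) after 30 min; luciferase luminescence (BugLite, 15 min, RT) read afterwards.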
TGFb SMAD3 inh: qHTS for Inhibitors of TGF-b; HepG2 CAGA-GFP TGF-b/SMAD3 reporter, GFP fluorescence, 18 h; TGF-beta stimulated, 500 pg/mL final; Potency, µM (series often up to 46.1 µM), usual class: inhibitors; hit rate 1.2% among 410,000; AID 588855, 2011; also: nearly all actives have a fitted effect of over 65% in size
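Inhibition was scored as loss of TGF-beta-induced (500 pg/mL final, 18 hours, 37 degrees C) GFP in HEPG2 cells carrying a CAGA-GFP reporter, in DMEM with 1% FBS. Well GFP was summed per cell; Activity was normalised to unstimulated and stimulated DMSO wells, then concentration-response fitting.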
Large screens that a line does not name were inactive; ! = repeats disagree. Hits are enriched below; roughly 3.6% of the tested compounds scored in any of these assays. Calls follow the shape of the dose curve; as a rule, active = well fitted curve in the direction sought with a large enough effect; inconclusive = small, poorly fitted or top-dose-only effect, or another doubt; inactive = no such curve, though single readings can be large; an effect the other way counts as inactive or inconclusive.

Cc1ccnc2c1ccc1c(C)ccnc12	Nrf2 inh inconclusive, HepG2 viability 16µM, A549 tox inconclusive, TGFb SMAD3 inh 4.5µM
Cc1ccc(-c2csc(NC(=O)C[n+]3cc(-c4ccc(C)cc4)n4c3CCC4)n2)cc1	TGFb SMAD3 inh inconclusive
CC1(C)CC(=O)c2sc(NC(=O)C(C)(C)C)nc2C1	Nrf2 inh inconclusive
COc1ccc(N(C)C(=O)c2cc(S(=O)(=O)N3CCc4ccccc43)cn2C)c(OC)c1	Nrf2 inh 18µM, A549 tox inconclusive (no result: TGFb SMAD3 inh)
COc1ccccc1-c1cc(C(F)(F)F)nc(S(=O)(=O)CCCC(=O)O)n1	Nrf2 activator 11µM, TGFb SMAD3 inh 18µM (no result: Nrf2 inh)
Cc1cc(C)nc(/N=C(\N)Nc2cccc(OCc3ccccc3)c2)n1	TGFb SMAD3 inh inconclusive
N#C/C(=C(/O)COc1ccc(Cl)cc1)c1nc2ccccc2s1	Nrf2 inh 23µM, A549 tox 16µM
CC(C)N(Cc1ccccc1)C(=O)c1cc2ccc3cccnc3c2[nH]1	Nrf2 inh inconclusive, TGFb SMAD3 inh 11.2µM
COc1ccc(Cl)cc1S(=O)(=O)N1CCN(C(=O)c2cc(-c3ccc(Br)cc3)n[nH]2)CC1	Nrf2 inh inconclusive, A549 tox inconclusive, TGFb SMAD3 inh 8.91µM
COc1ccccc1-n1cnc2cc(NCc3ccccc3O)ccc21	TGFb SMAD3 inh inconclusive
COc1cc(CCNC2=CC(=O)c3ncccc3C2=O)ccc1O	Nrf2 inh 13µM, HepG2 viability 2.51µM, A549 tox 16.4µM, TGFb SMAD3 inh inconclusive
CC(C)c1ccc(NC(=O)C2CCN(S(=O)(=O)c3ccc(Br)s3)CC2)cc1	none
O=C1CC(c2cccc([N+](=O)[O-])c2)c2c(ccc3ccccc23)N1 (configuration not stated)	Nrf2 inh inconclusive, TGFb SMAD3 inh inconclusive
COc1ccccc1-c1ccc(=O)n(CC(=O)NCc2ccco2)n1	none
O=C(Cn1sc2ccccc2c1=O)Nc1ccc(Cl)cc1	Nrf2 activator inconclusive, TGFb SMAD3 inh 11µM (no result: Nrf2 inh, A549 tox)
Fc1ccccc1/C=C1\CCCC2=C1NC(=S)NC2c1ccccc1F (configuration not stated)	Nrf2 inh 8.2µM, TGFb SMAD3 inh inconclusive
CC1(C)c2ssc(=S)c2-c2ccccc2N1C(=O)CSC1=NCCS1	Nrf2 inh 15µM
S=C1NC2=C(CCC/C2=C\c2ccccc2)C(c2ccccc2)N1 (configuration not stated)	TGFb SMAD3 inh inconclusive
Cn1cnc([N+](=O)[O-])c1C(=O)Nc1cccc([N+](=O)[O-])c1	none
CC1(Cc2ccc3c(c2)OCO3)C(=O)Nc2ccc(-c3cccc(C(F)(F)F)c3)cc21 (configuration not stated)	HepG2 viability 18µM, TGFb SMAD3 inh inconclusive (no result: Nrf2 inh, A549 tox)
COCCCNC(=O)c1ccc2c(c1)N(Cc1ccccc1F)C(=O)c1ccccc1S2=O (configuration not stated)	none
CC(C)[C@@H]1CC[C@@H](C)C[C@H]1OC(=O)C[n+]1cc(-c2ccc(Cl)cc2)n2c1CCCCC2	Nrf2 inh inconclusive, TGFb SMAD3 inh inconclusive
CCCCCCn1c(=O)[nH]c2c(c1=O)CCC2	Nrf2 inh inconclusive
Cc1[nH]c2ccccc2c1/C=N/n1cnnc1	none
COc1ccc(OC)c(NC(=O)c2cccc(N3C(=O)C4C5C=CC(C6CC56)C4C3=O)c2)c1 (configuration not stated)	TGFb SMAD3 inh inconclusive
COc1c(C)cccc1C(=O)Nc1ccc(N2CCN(C(=O)c3ccccc3C)CC2)cc1	Nrf2 inh 21µM, TGFb SMAD3 inh inconclusive
Cc1cc(C(F)(F)F)nc(SCC(=O)NC2CC3CCC2C3)n1 (configuration not stated)	none
Cc1ccc(NC(=O)Cn2nc(-c3ccc(Cl)cc3)c3ccccc3c2=O)cc1	none
CC1(C)O[C@H]2CC(=O)OC[C@@]23C1CC(=O)[C@]1(C)C3CC[C@@]2(C)[C@H](c3ccoc3)OC(=O)[C@H]3O[C@]321 (some centres not stated)	none
CCc1[nH]c(=O)c(C#N)c2c1COC(C)(C)C2	none (no result: Nrf2 inh)
CCCCCCSc1ccc([C@H]2N[C@@](C)(C(=O)OC)[C@H]3C(=O)N(C)C(=O)[C@@H]23)cc1	Nrf2 inh 25.9µM, TGFb SMAD3 inh inconclusive
COc1cc(NC(=O)COc2cccc3c2OC(C)(C)C3)cc(OC)c1OC	Nrf2 inh 10.3µM
O=C(CCCN1C(=O)/C(=C/c2ccccc2Cl)SC1=S)NNC(=O)c1ccccc1	Nrf2 inh 20.6µM, TGFb SMAD3 inh inconclusive
CC(/C=C1\SC(=O)N(CCCC(=O)O)C1=O)=C\c1ccccc1	Nrf2 inh 2.31µM, TGFb SMAD3 inh inconclusive
CCc1ccc(C2Sc3ccccc3NC3=C2C(=O)c2ccccc23)cc1 (configuration not stated)	Nrf2 inh inconclusive, A549 tox inconclusive, TGFb SMAD3 inh 11µM
O=C(Nc1ccc2snnc2c1)Nc1cccc2ccccc12	Nrf2 inh 16µM
COc1ccc(OCc2nc(-c3ccc(-n4cccc4)cc3)no2)cc1	none (no result: Nrf2 inh)
COc1ccc(N=c2nc(-c3ccccc3)n(-c3ccc(C)cc3)s2)cc1	Nrf2 inh inconclusive, TGFb SMAD3 inh 4µM (no result: Nrf2 activator)
O=C(CCCC(=O)N(c1cccc(F)c1)C(C(=O)NC1CCCC1)c1ccc(O)cc1)Nc1ccccn1 (configuration not stated)	TGFb SMAD3 inh inconclusive
CC(=O)c1ccccc1NC(=O)CSc1nnc(Cc2csc(C)n2)o1	none
COC(=O)C1=C(C)NC(=O)/C1=C\c1cc(C)n(-c2cc(C)cc(C)c2)c1C	Nrf2 inh 23.1µM, A549 tox inconclusive, TGFb SMAD3 inh inconclusive
CC(=O)Oc1ccccc1C(=O)Nc1ccccc1	none
Cc1nc(Nc2ncc(C(=O)Nc3c(C)cccc3Cl)s2)cc(N2CCN(CCO)CC2)n1	TGFb SMAD3 inh 1.26µM (no result: Nrf2 inh, Nrf2 activator, A549 tox)
O=c1[nH]c2cc(Cl)cc(Cl)c2[nH]c1=O	none
CC(C)C[C@H]1CNC(=S)N1C[C@H]1CCCN1C[C@H](Cc1ccc(O)cc1)N1C[C@H](Cc2ccccc2)N(CCc2ccccc2)C1=S	TGFb SMAD3 inh inconclusive (no result: Nrf2 inh, A549 tox)
CCn1c2ccccc2c2cc(C3C(C#N)=C(N)Oc4n[nH]c(COC)c43)ccc21 (configuration not stated)	Nrf2 inh inconclusive, HepG2 viability 4µM, TGFb SMAD3 inh 10µM
Clc1ccc2[nH]cc(-c3nnnn3-c3ccc4ccccc4c3)c2c1	Nrf2 inh 18µM
Cc1cc(O)c2c(-c3ccccc3)cc(=O)oc2c1	none
Cc1ccc(SC/C(O)=C(\C#N)c2nc3ccccc3s2)cc1	Nrf2 inh inconclusive, TGFb SMAD3 inh 25µM
CCc1cccc2c1Sc1ccccc1CC2N1CCNCC1 (configuration not stated)	A549 tox inconclusive, TGFb SMAD3 inh inconclusive
O=C1C=C(N(CCO)Cc2ccccc2)c2ccccc2C1=O	Nrf2 inh 21µM, HepG2 viability 10µM, A549 tox 23µM, TGFb SMAD3 inh 8.9µM
